# Results as given in PubChem BioAssay AID827 (SRMLSC, 2007).
# Among all 140,000 compounds or so, about 1,700 (1.2%) were called active.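 The calls were made as follows: active = viability at or below a set limit, 4 SD under the median of all tested compounds (cut at about 3.7% in these data); inactive = the rest.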 Many of the other results were omitted from the sample, so actives are more common in it than they were.
# Assay: growth suppression of PTEN-null HCT116, primary screen, cell-based, CellTiter-Glo (AID 827);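 also: PTEN knockout HCT116 line with beta catenin targeted HCT116 as companion control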
# Details: 60 h, at 10 µM, active compounds read low
row,SMILES,viability
1,CCCCC(=O)N/N=C/c1c(O)n(CC)c(=S)n(CC)c1=O,11.8% (inactive)
2,Cc1cccc(-n2c(O)c(/C=N/N3CCOCC3)c(=O)[nH]c2=S)c1,108% (inactive)
3,CN(C)CC1CCCCC1OC(=O)c1ccc(Cl)c(Cl)c1 (stereo not given),82.2% (inactive)
4,O=c1[nH]c(=S)n(C2CC2)c(O)c1/C=N/N1CCOCC1,95.3% (inactive)
5,CN(C)c1ccc(/C=C2\CC3C4CC=C5CC(O)CCC5(C)C4CCC3(C)C2=O)cc1 (stereo not given),2.86% (active)
